RGS4 inhibitor: Inhibitors of Regulator of G Protein Signaling (RGS) 4: qHTS; Transcreener GDP fluorescence polarization, RGS4-accelerated GTP hydrolysis; Potency, µM (top dose mostly 114 µM), usual class: inhibitors; 390,000 tested, 0.039% active; note: nearly all actives have a fitted effect of over 75% in size
Target sequence (P49798 whole entry, looked up): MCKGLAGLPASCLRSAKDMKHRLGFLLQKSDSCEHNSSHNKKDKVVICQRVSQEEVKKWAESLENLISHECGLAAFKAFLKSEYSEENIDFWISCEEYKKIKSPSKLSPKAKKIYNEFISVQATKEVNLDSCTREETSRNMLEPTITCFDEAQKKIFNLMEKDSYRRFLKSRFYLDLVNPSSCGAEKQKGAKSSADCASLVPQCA
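MLSMR compounds (23 nl, pin-transferred) preincubated 10 min at room temperature with a 500nM (2x) first reagent, then RGS4 at 900nM (2x) plus Transcreener GDP mix added; fluorescence polarization (620/688 nm) read before and after 90 min at 30 °C.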
EPAC1 antag: qHTS for Antagonist of cAMP-regulated guanine nucleotide exchange factor 3 (EPAC1): primary screen. Potency, µM (doses to about 115 µM), usual class: inhibitors. Rap guanine nucleotide exchange factor 3 (Homo sapiens), O95398. AID 720709, 2013. EPAC1 GEF assay, Rap1b-BODIPY-GDP exchange fluorescence. 360,000 tested, 0.14% active; note: nearly all actives have a fitted effect of over 50% in size
EPAC2 agonist: qHTS for Agonist of cAMP-regulated guanine nucleotide exchange factor 4 (EPAC2): primary screen | 360,000 tested, 0.079% active | Potency, µM (top dose mostly 154 µM), most hits filed as activators | EPAC2 activation, biochemical qHTS; response scale: 100% = 6.5 mM cAMP response; note: nearly all actives have a fitted effect of over 50% in size
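Compounds were added across a concentration range to EPAC2 (100 nM), RAP1B-BODIPY-GDP (250 nM) and GDP (50 uM). After 5 min at room temperature, fluorescence was recorded at 5-min intervals for 30 min.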
EPAC2 antagonist: qHTS for Antagonist of cAMP-regulated guanine nucleotide exchange factor 2 (EPAC2): primary screen | EPAC2 GEF exchange of Rap1B-BODIPY-GDP, fluorescence | Potency, µM (titrated, usually from 114 µM), usual class: inhibitors | 360,000 tested, 0.18% active | AID 720708, 2013; note: nearly all actives have a fitted effect of over 45% in size
BRCA1 expr up: qHTS Assay to Identify Small Molecule Activators of BRCA1 Expression; 380,000 tested, 1.1% active; MCF7-BRCA1-FFLuc reporter, luminescence, 48 h; response scale: scaled: vehicle 0%, 10 µM genistein 100%; Potency, µM (titrated, usually from 46.1 µM), most hits filed as activators; note: nearly all actives have a fitted effect of over 80% in size
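MCF7-BRCA1-FFLuc, 2000 cells/well; 2 h attach, 37 °C/5% CO2; compound 48 h; luciferase substrate 15 min; luminescence end-point. Norm. to genistein 10 microM max activation and DMSO; concentration-response curves fitted.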
EPAC1 ag: qHTS for Agonist of cAMP-regulated guanine nucleotide exchange factor 3 (EPAC1): primary screen. EPAC1 agonist qHTS, biochemical assay; response scale: 100% = response to 6.5 mM cAMP. AID 720707, 2013. 360,000 tested, 0.073% active. Potency, µM (titrated, usually from 154 µM), hits mostly activators; note: nearly all actives have a fitted effect of over 60% in size
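Nucleotide exchange assay: 100 nM EPAC1 with 250 nM Rap1B loaded with BODIPY-GDP and 50 uM GDP, room temperature. Fluorescence (480/540 nm) read every 5 min for 30 min; signal change normalized to 6.5 mM cAMP as full agonist.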
Large screens that a line does not name were inactive. The list is not random: actives were taken first. Their share in the collection is about 1.3%. Calls come from the whole dose curve; as a rule, active = well fitted curve in the direction sought with a large enough effect; inconclusive = small, poorly fitted or top-dose-only effect, or another doubt; inactive = no such curve, though single readings can be large; an effect the other way counts as inactive or inconclusive.

CCOC(=O)N1CCN(c2ccnc3cc(Cl)ccc23)CC1	none
COc1cc(/C=C/C(=O)O)ccc1OS(=O)(=O)c1ccc(C)cc1	none
O=C(/C=C/c1ccc(OCc2cccc(Cl)c2)cc1)N1CCOCC1	none
COc1ccc(/C=C2\SC(=O)N(CCC(=O)Nc3ccc(S(=O)(=O)Nc4nccs4)cc3)C2=O)cc1	none
CC(/C=N/NC(=O)c1ccncc1)=C\c1ccc(C(C)C)cc1	BRCA1 expr up 8.9µM
C/C(=C\C(=O)c1ccc(Br)cc1)Nc1ccc(Cl)cc1	BRCA1 expr up 2.82µM
COc1ccc(NC(=O)c2cccs2)c([N+](=O)[O-])c1	EPAC2 antagonist inconclusive, BRCA1 expr up 5.6µM
Cc1cc(C)cc(-n2ncc3c2CCCC3NC(=O)CCCn2cncn2)c1 (configuration not stated)	none
O=C(O)c1ccc(COc2ccccc2/C=C2/NC(=O)N(c3cccc(Cl)c3)C2=O)cc1	EPAC1 antag inconclusive, EPAC2 antagonist inconclusive, EPAC1 ag 89.1µM
Cc1ccc2nc3sc(C(=O)NCc4ccco4)c(N)c3cc2c1	BRCA1 expr up inconclusive, EPAC1 ag 100µM
Cc1occc1C(=O)NCCCc1ccccc1	BRCA1 expr up 12.6µM
COc1ccc(C(=O)NC(=S)Nc2ccc(CN3CCCCC3)cc2)cc1Cl	none
Cc1ccc(CC(=O)Nc2cccc(C)n2)cc1	BRCA1 expr up 10µM
CN(Cc1ccco1)c1ncnc2ccc(-c3ccc4c(c3)OCO4)cc12	EPAC2 antagonist inconclusive
CC(C)N(C(=O)COC(=O)[C@@H]1CC(O)CN1S(=O)(=O)c1ccccc1[N+](=O)[O-])C(C)C (some centres not stated)	none
Cc1ccc(N(C)S(=O)(=O)c2ccc3c(c2)C(C)(C)C(=O)N3C)cc1C	none (no result: EPAC1 antag, EPAC2 agonist, EPAC2 antagonist, EPAC1 ag)
CC(Oc1ccccc1)C(=O)NC1CCCCCCC1 (configuration not stated)	none
CC(/C=N/N1CCN(c2ccccc2)CC1)=C\c1ccco1	BRCA1 expr up 6.3µM
CCOC(=O)c1cnn(-c2ncnc3c2oc2ccccc23)c1N	BRCA1 expr up 3.2µM
O=C1NCCN/C1=C\C(=O)c1ccc(Br)cc1	BRCA1 expr up inconclusive
Cc1ccc(CSc2nnc(Nc3ccc(C)cc3)s2)cc1	none
Cc1ccc(-c2cc(C(=O)N3CCCc4ccccc43)no2)cc1	BRCA1 expr up 3.2µM
Cc1cc(NC(=O)NC(=O)c2ccccc2)no1	BRCA1 expr up 5.01µM
NS(=O)(=O)c1ccc(CCNC(=O)CCn2c(=O)c3cccn3c3cccnc32)cc1	none (no result: EPAC1 antag, EPAC2 agonist, EPAC2 antagonist, BRCA1 expr up, EPAC1 ag)
Cc1cc(NS(=O)(=O)c2ccc(NC(=O)COc3c(C)cc(Br)cc3C)cc2)no1	EPAC2 antagonist 18µM
CCCC(=O)Nc1ccc(C)c(O)c1	none
NC(=O)C1CCN(c2nc(-c3cccc(Cl)c3)cs2)CC1	BRCA1 expr up 4µM
COc1ccc(-c2noc(CN(C)C3CCOCC3)n2)cc1	none
CCCCc1nc2c(C)c(N)cnc2n1Cc1cccc([N+](=O)[O-])c1	none
COCCN=C1NN=C(c2ccc(C)c([N+](=O)[O-])c2)CS1	BRCA1 expr up 3.2µM
COc1ccc2c(COC(=O)c3n[nH]c4ccccc34)cc(=O)oc2c1	BRCA1 expr up 4.5µM
CC(C)(C)n1ncc2c(=O)n(CC(=O)OCc3ccccc3)cnc21	none
Cc1cc(C(=O)Nc2ccc(S(=O)(=O)Nc3onc(C)c3C)cc2)c(C)o1	RGS4 inhibitor inconclusive
O=c1cc(-c2ccccc2Cl)oc2c(NS(=O)(=O)c3cc(Cl)cc(Cl)c3O)ccc(O)c12	RGS4 inhibitor inconclusive, EPAC1 antag 35µM, EPAC2 antagonist 28µM
O=C(CCCc1ccccc1)N1CCN(C2CCCCC2)CC1	BRCA1 expr up 5µM
Cc1ccc(S(=O)(=O)N(C)C)cc1NC(=O)COC(=O)c1ccc2c(c1)OCO2	none
CCSc1nnc(Nc2ccccc2)s1	BRCA1 expr up 11.2µM
N=C1/C(=C\c2coc3ccccc3c2=O)C(=O)N=C2SC(c3ccncc3)=NN12	RGS4 inhibitor inconclusive, EPAC2 agonist 63.1µM, EPAC1 ag 100µM
Cc1cc(NC2C3CC4CC(C3)CC2C4)n2nnnc2n1 (configuration not stated)	none
CONC(=O)C1CCN(C(=O)OCc2ccccc2)CC1	BRCA1 expr up 14.1µM
O=C(NC1CCCCC1)c1cccc2c1C(=O)c1ccc(N3CCCC3)cc1S2(=O)=O	none
CCn1c(O)c(N=NC(=O)c2cccnc2)c2cc(Br)ccc21	none
Cc1cccc(-c2nnc(-c3ccc(N)cc3)o2)c1	BRCA1 expr up inconclusive
Cc1ccc(S(=O)(=O)n2nc(-c3ccco3)nc2NCc2ccc(N(C)C)cc2)cc1	none (no result: EPAC1 antag, EPAC2 agonist, EPAC2 antagonist, BRCA1 expr up, EPAC1 ag)
CN1CCN(c2ccc(CNC(=O)c3ccc(-c4ccnn4C)c4ccoc34)cc2)CC1	none (no result: RGS4 inhibitor)
CC1CCN(C(=O)CCNC(=O)c2ccccc2Cl)CC1	none
CN(C)c1ccc(/C=C2\C=Cc3ccccc32)cc1	BRCA1 expr up 3.55µM (no result: RGS4 inhibitor, EPAC1 antag, EPAC2 agonist, EPAC2 antagonist, EPAC1 ag)
CC(C)C[C@H](NC(=O)C1(c2ccccc2)CCN(C(=O)OC(C)(C)C)CC1)C(=O)N1CCC[C@H]1C(=O)O	EPAC1 antag inconclusive, EPAC2 antagonist 79.4µM
O=C(NC(=S)Nc1ncccn1)c1ccc(F)cc1	BRCA1 expr up inconclusive
c1ccc(OCc2nnc(-c3ccccc3)o2)cc1	BRCA1 expr up 7.08µM
Cc1ccc2nc(N3C(=O)C(O)=C(C(=O)c4ccc(C)o4)C3c3cccc(O)c3)sc2c1 (configuration not stated)	EPAC1 antag 50.1µM
O=C1c2ccccc2S(=O)(=O)c2cc(C(=O)N3CCC(O)CC3)ccc21	none
NC(=O)C1CCN(c2nc(-c3ccc4ccccc4c3)cs2)CC1	BRCA1 expr up 13µM
Cc1oc(-c2ccc(C(=O)NCCN(C)C)cc2)nc1CS(=O)(=O)c1ccccc1	none (no result: EPAC1 antag, EPAC2 agonist, EPAC2 antagonist, BRCA1 expr up, EPAC1 ag)
Cc1nc2cc(NC(=O)N(C)c3ccc4ccccc4c3)ccc2o1	none
CC(=O)Oc1ccc2occ(C(=O)c3ccccc3)c2c1	BRCA1 expr up 7.1µM
O=C(COC(=O)CCC(=O)c1ccc(F)cc1)Nc1nnc(-c2ccccc2)o1	none

Screening data as filed in PubChem.
